In PubChem BioAssay (NCATS):
Records with an inconclusive call do not appear. Where a call stands in place of a potency, no number is given. Unmarked numbers belong to inactive results. The source made the active and inactive calls. Calls come from the whole dose curve; as a rule, active = well fitted curve in the direction sought with a large enough effect; inconclusive = small, poorly fitted or top-dose-only effect, or another doubt; inactive = no such curve, though single readings can be large; an effect the other way counts as inactive or inconclusive.

Tests used:
[1] = biological target: ATP-dependent 6-phosphofructokinase (Trypanosoma brucei brucei) (UniProt O15648); assay: qHTS Assay to Find Inhibitors of T. brucei phosphofructokinase: hit validation (AID 492961);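 note: luminescence reports ADP formed as PFK phosphorylates fructose-6-phosphate with ATP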
Sequence of ATP-dependent 6-phosphofructokinase (Trypanosoma brucei brucei) (O15648 whole entry, looked up): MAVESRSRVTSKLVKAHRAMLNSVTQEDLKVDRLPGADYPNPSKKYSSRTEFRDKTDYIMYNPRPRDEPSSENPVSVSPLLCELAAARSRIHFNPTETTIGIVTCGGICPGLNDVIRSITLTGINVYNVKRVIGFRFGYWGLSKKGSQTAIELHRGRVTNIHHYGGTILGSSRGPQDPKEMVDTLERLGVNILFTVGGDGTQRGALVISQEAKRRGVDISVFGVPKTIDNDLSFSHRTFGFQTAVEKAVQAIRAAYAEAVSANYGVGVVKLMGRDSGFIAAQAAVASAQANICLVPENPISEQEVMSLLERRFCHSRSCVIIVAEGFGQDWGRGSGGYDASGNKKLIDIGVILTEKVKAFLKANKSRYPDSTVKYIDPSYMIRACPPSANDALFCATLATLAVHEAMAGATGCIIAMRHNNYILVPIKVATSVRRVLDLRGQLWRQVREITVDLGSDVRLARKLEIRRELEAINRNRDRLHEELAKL
In short: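 Compounds titrated; %activity normalized to 0x and 1x enzyme controls, curve-fitted. Readout: ADP-Glo luminescence after 45 min room-temperature reaction of 1.25 nM PFK, 0.1 mM ATP, 0.5 mM F6P, pH 8.0.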

[2] = qHTS profiling for inhibitors of Plasmodium falciparum proliferation (AID 504749); note: nearly all actives have a fitted effect of over 60% in size; note: potency is the fitted concentration of half-maximal effect; conditions: P. falciparum in erythrocytes, SYBR Green DNA, 72 h
In short: (§1)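 SYBR Green fluorescence (ex 485 nm, em 535 nm) reports parasite DNA after 72 h compound exposure of infected red cells at 0.3% parasitemia, 2.5% hematocrit; signal normalized to 0.29 uM artemisinin and vehicle wells.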

3D7 = assay: as above; conditions: P. falciparum in erythrocytes, SYBR Green DNA, 72 h; series mostly up to 28.7 µM
In short: as §1

ATS189 = assay: as above; conditions: P. falciparum in erythrocytes, SYBR Green DNA, 72 h; series mostly up to 28.7 µM
In short: as §1

ATS95 = assay: as above; conditions: P. falciparum in erythrocytes, SYBR Green DNA, 72 h; series mostly up to 28.7 µM
In short: as §1

C2A = assay: as above; conditions: P. falciparum in erythrocytes, SYBR Green DNA, 72 h; series mostly up to 28.7 µM
In short: as §1

CP185 = assay: as above; conditions: P. falciparum in erythrocytes, SYBR Green DNA, 72 h; series mostly up to 28.7 µM
In short: as §1

CP191 = assay: as above; conditions: P. falciparum in erythrocytes, SYBR Green DNA, 72 h; series mostly up to 28.7 µM
In short: as §1

CP217 = assay: as above; conditions: P. falciparum in erythrocytes, SYBR Green DNA, 72 h; series mostly up to 28.7 µM
In short: as §1

CP238 = assay: as above; conditions: P. falciparum in erythrocytes, SYBR Green DNA, 72 h; series mostly up to 28.7 µM
In short: as §1

CP250 = assay: as above; conditions: P. falciparum in erythrocytes, SYBR Green DNA, 72 h; series mostly up to 28.7 µM
In short: as §1

CP252 = assay: as above; conditions: P. falciparum in erythrocytes, SYBR Green DNA, 72 h; series mostly up to 28.7 µM
In short: as §1

CP256 = assay: as above; conditions: P. falciparum in erythrocytes, SYBR Green DNA, 72 h; series mostly up to 28.7 µM
In short: as §1

CP262 = assay: as above; conditions: P. falciparum in erythrocytes, SYBR Green DNA, 72 h; series mostly up to 28.7 µM
In short: as §1

CP265 = assay: as above; conditions: P. falciparum in erythrocytes, SYBR Green DNA, 72 h; series mostly up to 28.7 µM
In short: as §1

CP286 = assay: as above; conditions: P. falciparum in erythrocytes, SYBR Green DNA, 72 h; series mostly up to 28.7 µM
In short: as §1

DFO2036 = assay: as above; conditions: P. falciparum in erythrocytes, SYBR Green DNA, 72 h; series mostly up to 28.7 µM
In short: as §1

Dd2 = assay: as above; conditions: P. falciparum in erythrocytes, SYBR Green DNA, 72 h; series mostly up to 28.7 µM
In short: as §1

HB3 = assay: as above; conditions: P. falciparum in erythrocytes, SYBR Green DNA, 72 h; series mostly up to 28.7 µM
In short: as §1

P94_40 = assay: as above; conditions: P. falciparum in erythrocytes, SYBR Green DNA, 72 h; series mostly up to 28.7 µM
In short: as §1

[3] = at 28.7 µM (top of the series), parasite line A
[4] = at 28.7 µM (top of the series), parasite line B

CCN1CCN(C(=O)NC(C(=O)NC2C(=O)N3C(C(=O)O)=C(CSc4nnnn4C)CSC23)c2ccc(O)cc2)C(=O)C1=O (centres undefined)
Potency [1]: inactive | activity, negative = inhibition [2, 3]: 1.12% | activity, negative = inhibition [2, 4]: -9.29% | Potency (3D7): inactive | Potency (ATS189): inactive | Potency (ATS95): inactive | Potency (C2A): inactive | Potency (CP185): inactive | Potency (CP191): inactive | Potency (CP217): inactive | Potency (CP238): inactive | Potency (CP250): inactive | Potency (CP252): inactive | Potency (CP256): inactive | Potency (CP262): inactive | Potency (CP265): inactive | Potency (CP286): inactive | Potency (DFO2036): inactive | Potency (Dd2): inactive | Potency (HB3): inactive | Potency (P94_40): inactive

CC(=O)N[C@H]1[C@H](O[C@@H]2c3ccc(c(Cl)c3)Oc3cc4cc(c3O[C@@H]3O[C@H](CO)[C@@H](O)[C@H](O)C3C)Oc3ccc(cc3Cl)C[C@H]3NC(=O)[C@@H](N)c5ccc(O)c(c5)Oc5cc(O)cc(c5)[C@H](NC3=O)C(=O)N[C@H]4C(=O)N[C@H]3C(=O)N[C@@H]2C(=O)N[C@@H](C(=O)O)c2cc(O)cc(O[C@H]4O[C@H](CO)[C@@H](O)C(O)[C@@H]4O)c2-c2cc3ccc2O)O[C@H](CO)[C@@H](O)[C@@H]1O (some centres undefined)
Potency [1]: inactive | activity, negative = inhibition ([2]; at 12.8 µM (top of the series), parasite line A): -7.42% | activity, negative = inhibition ([2]; at 12.8 µM (top of the series), parasite line B): 7.54% | Potency (3D7): inactive | Potency (ATS189): inactive | Potency (ATS95): inactive | Potency (C2A): inactive | Potency (CP185): inactive | Potency (CP191): inactive | Potency (CP217): inactive | Potency (CP238): inactive | Potency (CP250): inactive | Potency (CP252): inactive | Potency (CP256): inactive | Potency (CP262): inactive | Potency (CP265): inactive | Potency (CP286): inactive | Potency (DFO2036): inactive | Potency (Dd2): inactive | Potency (HB3): inactive | Potency (P94_40): inactive

NC[C@@H]1O[C@H](OC2[C@@H](CO)O[C@@H](OC3[C@H](O)[C@H](N)C[C@H](N)[C@H]3OC3O[C@H](CO)[C@@H](O)[C@H](O)[C@@H]3N)[C@H]2O)C(N)[C@H](O)[C@@H]1O (some centres undefined)
Potency [1]: inactive | activity, negative = inhibition [2, 3]: 11.9% | activity, negative = inhibition [2, 4]: 20% | Potency (3D7): inactive | Potency (ATS189): inactive | Potency (ATS95): inactive | Potency (C2A): inactive | Potency (CP185): inactive | Potency (CP191): inactive | Potency (CP217): inactive | Potency (CP238): inactive | Potency (CP250): inactive | Potency (CP252): inactive | Potency (CP256): inactive | Potency (CP262): inactive | Potency (CP265): inactive | Potency (CP286): inactive | Potency (DFO2036): inactive | Potency (Dd2): inactive | Potency (HB3): inactive | Potency (P94_40): inactive

C[C@H]1OC(OC2C(O)[C@@H](O)C(OC3C(O)[C@@H](O)C(O)O[C@@H]3CO)O[C@@H]2CO)[C@H](O)C(O)C1N[C@H]1C=C(CO)[C@@H](O)[C@H](O)C1O (some centres undefined)
Potency [1]: inactive | activity, negative = inhibition [2, 3]: -6.96% | activity, negative = inhibition [2, 4]: 11.4% | Potency (3D7): inactive | Potency (ATS189): inactive | Potency (ATS95): inactive | Potency (C2A): inactive | Potency (CP185): inactive | Potency (CP191): inactive | Potency (CP217): inactive | Potency (CP238): inactive | Potency (CP250): inactive | Potency (CP252): inactive | Potency (CP256): inactive | Potency (CP262): inactive | Potency (CP265): inactive | Potency (CP286): inactive | Potency (DFO2036): inactive | Potency (Dd2): inactive | Potency (HB3): inactive | Potency (P94_40): inactive

CC1OC(OCC2OC(Oc3c(-c4ccc(OCCO)c(OCCO)c4)oc4cc(OCCO)cc(O)c4c3=O)C(O)C(O)C2O)[C@@H](O)C(O)C1O (some centres undefined)
Potency [1]: inactive | activity, negative = inhibition [2, 3]: -11% | activity, negative = inhibition [2, 4]: 4.27% | Potency (3D7): inactive | Potency (ATS189): inactive | Potency (ATS95): inactive | Potency (C2A): inactive | Potency (CP185): inactive | Potency (CP191): inactive | Potency (CP217): inactive | Potency (CP238): inactive | Potency (CP250): inactive | Potency (CP252): inactive | Potency (CP256): inactive | Potency (CP262): inactive | Potency (CP265): inactive | Potency (CP286): inactive | Potency (DFO2036): inactive | Potency (Dd2): inactive | Potency (HB3): inactive | Potency (P94_40): inactive

OCC1O[C@H](O[C@H]2C(O)C(O)C(O)O[C@@H]2CO)C(O)C(O)C1O (some centres undefined)
Potency [1]: inactive | activity, negative = inhibition [2, 3]: 7.88% | activity, negative = inhibition [2, 4]: 6.42% | Potency (3D7): inactive | Potency (ATS189): inactive | Potency (ATS95): inactive | Potency (C2A): inactive | Potency (CP185): inactive | Potency (CP191): inactive | Potency (CP217): inactive | Potency (CP238): inactive | Potency (CP250): inactive | Potency (CP252): inactive | Potency (CP256): inactive | Potency (CP262): inactive | Potency (CP265): inactive | Potency (CP286): inactive | Potency (DFO2036): inactive | Potency (Dd2): inactive | Potency (HB3): inactive | Potency (P94_40): inactive

OC[C@@H]1O[C@](CO)(O[C@H]2O[C@H](CO)[C@@H](O)[C@H](O)[C@H]2O)[C@H](O)[C@H]1O
Potency [1]: inactive | activity, negative = inhibition [2, 3]: -1.62% | activity, negative = inhibition [2, 4]: 7.05% | Potency (3D7): inactive | Potency (ATS189): inactive | Potency (ATS95): inactive | Potency (C2A): inactive | Potency (CP185): inactive | Potency (CP191): inactive | Potency (CP217): inactive | Potency (CP238): inactive | Potency (CP250): inactive | Potency (CP252): inactive | Potency (CP256): inactive | Potency (CP262): inactive | Potency (CP265): inactive | Potency (CP286): inactive | Potency (DFO2036): inactive | Potency (Dd2): inactive | Potency (HB3): inactive | Potency (P94_40): inactive

CCCCCCCCCCCCCCCC(=O)OCC(COP(=O)(O)OCC[N+](C)(C)C)OC(=O)CCCCCCCCCCCCCCC (centres undefined)
Potency [1]: inactive | activity, negative = inhibition [2, 3]: -4.13% | activity, negative = inhibition [2, 4]: 3.84% | Potency (3D7): inactive | Potency (ATS189): inactive | Potency (ATS95): inactive | Potency (C2A): inactive | Potency (CP185): inactive | Potency (CP191): inactive | Potency (CP217): inactive | Potency (CP238): inactive | Potency (CP250): inactive | Potency (CP252): inactive | Potency (CP256): inactive | Potency (CP262): inactive | Potency (CP265): inactive | Potency (CP286): inactive | Potency (DFO2036): inactive | Potency (Dd2): inactive | Potency (HB3): inactive | Potency (P94_40): inactive

CO[C@H]1OC2O[C@@]3(C)CC[C@H]4[C@H](C)CC[C@@H]([C@H]1C)[C@@]24OO3 (some centres undefined)
Potency [1]: inactive | Potency ([2]; parasite line A): 25.1 nM (active) | Potency ([2]; parasite line B): 15.8 nM (active) | Potency (3D7): 14.1 nM (active) | Potency (ATS189): 14.1 nM (active) | Potency (ATS95): 25.1 nM (active) | Potency (C2A): 35.5 nM (active) | Potency (CP185): 31.6 nM (active) | Potency (CP191): 11.2 nM (active) | Potency (CP217): 31.6 nM (active) | Potency (CP238): 22.4 nM (active) | Potency (CP250): 63.1 nM (active) | Potency (CP252): 31.6 nM (active) | Potency (CP256): 12.6 nM (active) | Potency (CP262): 33.8 nM (active) | Potency (CP265): 3.2 nM (active) | Potency (CP286): 17.8 nM (active) | Potency (DFO2036): 15.8 nM (active) | Potency (Dd2): 7.1 nM (active) | Potency (HB3): 7.9 nM (active) | Potency (P94_40): 11.2 nM (active)
